Reference: PubChem BioAssay (NCI)
Compounds without any hit were thinned out: in the full panel of roughly 83,000, 20% have a hit.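 How to read the values: 0–100, growth inhibition (40 = 60% inhibited); 0, no net growth; -100 to 0, cell death (-40 = 40% of starting cells died; -100 = all dead).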 The source made the active and inactive calls. Rule for the calls: active = growth percent below 10; inactive = the rest.

What was measured:
Experiment in all cases: NCI-60 one-dose screen, 48 h (100 = growth as untreated, 0 = no growth, -100 = all killed)
[1] = system: K-562 leukemia; conditions: 10 µM unless noted
[2] = system: MALME-3M melanoma; conditions: 10 µM unless noted
[3] = system: MDA-MB-231 breast; conditions: 10 µM unless noted
[4] = system: RXF 393 renal; conditions: 10 µM unless noted
[5] = system: SF-268 CNS; conditions: 10 µM unless noted
[6] = system: SF-295 CNS; conditions: 10 µM unless noted
[7] = system: SF-539 CNS; conditions: 10 µM unless noted
[8] = system: UACC-257 melanoma; conditions: 10 µM unless noted
[9] = system: M14 melanoma; conditions: 10 µM unless noted
[10] = system: HCT-15 colon; conditions: 10 µM unless noted
[11] = system: HT29 colon; conditions: 10 µM unless noted
[12] = system: SNB-75 CNS; conditions: 10 µM unless noted
[13] = system: SNB-19 CNS; conditions: 10 µM unless noted
[14] = system: U251 CNS; conditions: 10 µM unless noted
[15] = system: PC-3 prostate; conditions: 10 µM unless noted
[16] = system: SK-MEL-5 melanoma; conditions: 10 µM unless noted
[17] = system: UACC-62 melanoma; conditions: 10 µM unless noted
[18] = system: LOX IMVI melanoma; conditions: 10 µM unless noted
[19] = system: SK-MEL-28 melanoma; conditions: 10 µM
[20] = system: SK-MEL-2 melanoma; conditions: 10 µM unless noted

Measured: growth

Clc1ncccc1Nc1ccc2nnc(-c3ccncc3)n2n1
inactive: [1] 66.8% | [2] 98.5% | [3] 105% | [4] 114% | [5] 93.3% | [6] 105% | [7] 99.7% | [8] 102% | [9] 98.6% | [10] 87.1% | [11] 110% | [12] 99.2% | [13] 102% | [14] 101% | [15] 102% | [16] 104% | [17] 106% | [18] 92.8% | [19] 112% | [20] 109%

COC(=O)c1c2c(c(C)[n+]([O-])c1C)C(=O)C(NCc1ccc(F)c(F)c1)=CC2=O
active: [2] -70.8% | [3] -2.52% | [7] 2.45% | [8] -30% | [9] 4.33% | [10] 6.07% | [13] 8.33% | [14] 2.99% | [16] -97% | [17] -15.7% | [18] 5.3%
inactive: [1] 18.4% | [4] 32.2% | [5] 12% | [6] 18.2% | [11] 11.6% | [12] 83.6% | [15] 15.6% | [19] 50.2% | [20] 43.1%

Oc1c(C(Nc2ccccn2)c2cccc(Oc3ccccc3)c2)ccc2cccnc12 (stereo not given)
active: [1] -64.1% | [2] -74.8% | [3] -89.3% | [4] -92% | [5] -86.7% | [6] -86.9% | [7] -93.1% | [8] -77.1% | [9] -68.6% | [10] -57.6% | [11] -93.5% | [12] -99.1% | [13] -80.7% | [14] -89.2% | [15] -90.3% | [16] -68.1% | [17] -86.6% | [18] -86.5% | [19] -97.2% | [20] -82.9%

O=NN(C(=O)NC1CCC(C(=O)O)CC1)C1CCC(C(=O)O)CC1 (stereo not given)
inactive: [1] 95% | [2] 104% | [3] 103% | [4] 106% | [5] 107% | [6] 107% | [7] 103% | [8] 96.7% | [9] 104% | [10] 96.3% | [11] 108% | [12] 84.1% | [13] 100% | [14] 104% | [15] 98.6% | [16] 104% | [17] 108% | [18] 99.3% | [19] 106% | [20] 122%

CCCCC(O)(c1ccc(Cl)cc1)C(CN1CCOCC1)c1ccc(Cl)cc1 (stereo not given)
inactive: [1] 17.9% | [2] 61.2% | [3] 35.8% | [4] 18.5% | [5] 40.2% | [6] 40.9% | [7] 68.8% | [8] 39.4% | [9] 28.6% | [10] 34.9% | [11] 53.7% | [12] 39.6% | [13] 60.1% | [14] 23.1% | [15] 17.6% | [16] 13.3% | [17] 31.1% | [18] 33.9% | [19] 54.1% | [20] 50.1%

COC(=O)/C(CCC=C(C)C)=C1\[C@@H](OC(C)=O)C[C@@]2(C)[C@H]1C[C@@H](O)[C@H]1[C@@]3(C)CC[C@H](NCCCNCCCCNCCCN)[C@@H](C)[C@@H]3CC[C@@]12C
inactive: [1] 33.4% | [2] 47.2% | [3] 56% | [4] 75.8% | [5] 81.3% | [6] 41.9% | [7] 66% | [8] 91.9% | [9] 40% | [10] 76.8% | [11] 31.1% | [12] 93.4% | [13] 61.8% | [14] 71.5% | [15] 77.3% | [16] 12.6% | [17] 31.9% | [18] 52.9% | [19] 19.9% | [20] 98.1%

O=C1Nc2ccccc2/C1=C/c1ccc[nH]1
inactive: [1] 107% | [2] 94.5% | [3] 40.3% | [4] 80.5% | [5] 92.1% | [6] 102% | [7] 86.6% | [8] 96.6% | [9] 89.8% | [10] 42.1% | [11] 110% | [12] 105% | [13] 90.3% | [14] 83% | [15] 106% | [16] 58.7% | [17] 97.7% | [18] 98.8% | [19] 114% | [20] 103%

O=C(/C=C/c1ccc(Cl)cc1)c1ccc(Nc2nc(NCCO)nc(Nc3ccc(Cl)cc3)n2)cc1
inactive: [1] 37.6% | [2] 90.3% | [3] 62.4% | [4] 54.3% | [5] 60.2% | [6] 87.2% | [7] 64.8% | [8] 95.8% | [9] 64.1% | [10] 25.9% | [11] 30.5% | [12] 47.5% | [13] 77.6% | [14] 21.8% | [15] 53.1% | [16] 81.5% | [17] 60.7% | [18] 37.2% | [19] 78.1% | [20] 96%
